Rows were chosen to be rich in hits. Some 14% of all compounds tested hit in one or more screens of this group.
Cycloheximide cs: counter-screen for Shiga toxin inhibitors: cycloheximide protein synthesis inhibition | cell reporter, cycloheximide protein synthesis inhibition counterscreen | actives 12% (n = 300,000) | max response, % | AID 2314; in the data active = max response mostly above about 13%, no sharp cut-off; inactive = mostly below about 14%; also: read at 38.3 µM for the half of the compounds with a filed dose; 0% is about no effect
LmPK inhibitor: LmPK (Leishmania mexicana) enzyme inhibition; Q27686; purified LmPK, Kinase-Glo ATP luminescence, 1 h; Potency, µM (doses to about 57.5 µM), inactives show at the highest dose activity change, negative = inhibition, hits mostly inhibitors; actives 0.37% (n = 290,000); AID 1721; also: potency is read from the fitted curve at half-maximal effect; % is scaled to controls: 0 for no effect and ±100 for the full control effect
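Screened at intermediate enzyme activity to detect both inhibitors and activators: LmPK at 0.1 nM, with a 0.5 nM enzyme column as activation reference. PEP 0.5 mM, ADP 0.1 mM; ATP detected by luminescence after 1 h.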
FBPA Giardia inh: inhibitors of Giardia lamblia fructose-1,6-bisphosphate aldolase; A8B2U2; purified Giardia FBPA; Potency, µM (series often up to 59.6 µM), without a hit: at the top dose activity, negative = inhibition, usual class: inhibitors; actives 0.71% (n = 290,000); also: potency is read from the fitted curve at half-maximal effect; % is scaled to controls: 0 for no effect and ±100 for the full control effect; nearly all actives have a fitted effect of over 55% in size
Target sequence (A8B2U2 whole entry, looked up): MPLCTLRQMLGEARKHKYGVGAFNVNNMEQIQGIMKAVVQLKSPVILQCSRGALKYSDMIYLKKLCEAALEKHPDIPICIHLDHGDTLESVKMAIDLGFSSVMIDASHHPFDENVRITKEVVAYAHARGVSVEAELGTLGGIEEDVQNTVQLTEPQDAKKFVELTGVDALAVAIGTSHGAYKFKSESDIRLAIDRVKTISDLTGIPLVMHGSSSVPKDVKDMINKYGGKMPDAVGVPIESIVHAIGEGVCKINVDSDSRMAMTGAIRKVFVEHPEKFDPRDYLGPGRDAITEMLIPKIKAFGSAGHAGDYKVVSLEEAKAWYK
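40 nM FBPA preincubated 10 min at RT with compound (up to 57.5 uM final), then substrate plus GAPDH/TPI/NAD/arsenate coupling and diaphorase/resazurin added. Fluorescence read after 20 min at RT, 525/598 nm.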
Shiga inhibitor: inhibitors of Shiga toxin in Vero cells; Vero cells, Shiga toxin protein synthesis inhibition reporter; actives 9.2% (n = 290,000); inhibition, % at 38.7 µM; in the data active = inhibition mostly above about 28%, no sharp cut-off; inactive = mostly below about 43%; also: 0% is about no effect
NS1 inh: blocks influenza NS1 protein function; actives 0.4% (n = 270,000); Potency, µM (series often up to 46.1 µM), without a hit: at the top dose activity, positive = more growth; calls by dose curve; also: potency is read from the fitted curve at half-maximal effect; actives are rising curves; nearly all actives have a fitted effect of over 50% in size
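S. cerevisiae expressing influenza A NS1, grown in glucose, washed, then diluted 1:100 into pH 6.0 -URA galactose medium with 23 nl compound. Growth recovery read as OD600; NS1-free strain serves as control.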
* hit, by the source's call; [ ] = another dose, or the depositor's remark. Unless noted, calls follow the shape of the dose curve; as a rule, active = well fitted curve in the direction sought with a large enough effect; inconclusive = small, poorly fitted or top-dose-only effect, or another doubt; inactive = no such curve, though single readings can be large; an effect the other way counts as inactive or inconclusive.

CCOC(=O)CNC(=O)c1sc2nc(C)cc(C)c2c1N was read as Cycloheximide cs 16, LmPK inhibitor -2%, FBPA Giardia inh -13%, Shiga inhibitor 46 and NS1 inh 7%.
For COC(=O)NC/C=C\c1nc(CCCO)co1 the results were FBPA Giardia inh -3%[12.9 µM].
Cc1ccc(NC(=O)Cc2nc(CSc3nnc(-c4ccc5c(c4)OCO5)o3)cs2)cc1 was read as Cycloheximide cs 16, LmPK inhibitor -1%, FBPA Giardia inh -3%, Shiga inhibitor 98* and NS1 inh -7%.
CCCCNC(=S)NNC(=O)c1sccc1C was read as Cycloheximide cs 9, LmPK inhibitor -3%, FBPA Giardia inh 1%, Shiga inhibitor -12 and NS1 inh -3%.
`CCCN1CCC(=NNc2ccc(C(=O)O)cc2)CC1` gave Cycloheximide cs 30*, LmPK inhibitor 0%, FBPA Giardia inh -9%, Shiga inhibitor 40* and NS1 inh 7%.
Screening Cc1cccc2cc3c(N)c(C(=O)N4CCOCC4)sc3nc12 returned Cycloheximide cs 50*, LmPK inhibitor -15%, FBPA Giardia inh inconclusive, Shiga inhibitor 115* and NS1 inh -9%.
`O=C(NCc1ccc(F)cc1)c1cc2ccccc2o1` gave Cycloheximide cs 14*, LmPK inhibitor -5%, FBPA Giardia inh 1%, Shiga inhibitor 32 and NS1 inh -11%.
For CCOC(=O)N/N=C(C)/C=C/c1ccco1 the results were Cycloheximide cs 21*, LmPK inhibitor -5%, FBPA Giardia inh -11%, Shiga inhibitor 31 and NS1 inh 6%.
`O=C(CSCC(=O)N1CCOCC1)Nc1nc(-c2ccc3c(c2)OCO3)cs1` gave Cycloheximide cs 33*, LmPK inhibitor 2%, FBPA Giardia inh 0%, Shiga inhibitor 35 and NS1 inh 0%.
Screening O=C(O)c1ccc(NC(=O)c2ccccc2NC(=O)c2ccccc2Cl)cc1 returned Cycloheximide cs -3, LmPK inhibitor 0%, FBPA Giardia inh -2%, Shiga inhibitor -3 and NS1 inh 2%.
For Cc1ccc(NS(=O)(=O)c2cc([N+](=O)[O-])ccc2N/N=C/c2sc(N3CCOCC3)nc2-c2ccccc2)c(C)c1 the results were Cycloheximide cs -4, LmPK inhibitor -10%, FBPA Giardia inh -4%, Shiga inhibitor -18 and NS1 inh 2%.
`Cc1occc1C(=O)Nc1cc(C(C)(C)C)on1` gave Cycloheximide cs 29*, LmPK inhibitor 13µM*, FBPA Giardia inh 1%, Shiga inhibitor 70* and NS1 inh 5%.
`CC(=O)O[C@@H]1C(CO[Si](C)(C)C(C)(C)C)=C(Br)C(=O)[C@@H]2O[C@]12C` gave FBPA Giardia inh -9%.
`CCOc1ccc(-c2c(=O)n(OCc3ccccn3)c3ccccc3[n+]2[O-])cc1` gave Cycloheximide cs 17, LmPK inhibitor -4%, FBPA Giardia inh -14%, Shiga inhibitor 50* and NS1 inh -4%.
COc1ccc(CCNC(=O)c2cc(-c3ccco3)on2)cc1OC was read as Cycloheximide cs 26, LmPK inhibitor 11%, FBPA Giardia inh 1% and Shiga inhibitor 65.
For O=C(O)CCC(=O)Nc1cccc(-c2nnc(-c3ccccc3)o2)c1 the results were Cycloheximide cs 11, LmPK inhibitor -3%, FBPA Giardia inh 10%, Shiga inhibitor 14 and NS1 inh -19%.
Cn1c(C(=O)N2CCCc3ccccc32)cc2sccc21 was read as Cycloheximide cs 26*, LmPK inhibitor 9%, FBPA Giardia inh 13%, Shiga inhibitor 32 and NS1 inh -34%.
`C/C(=N\NC(=O)c1cccs1)c1ccc2c(c1)OCO2` gave Cycloheximide cs 64*, LmPK inhibitor -3%, FBPA Giardia inh -1%, Shiga inhibitor 117* and NS1 inh -10%.
For O=c1[nH]c(SCc2cccc([N+](=O)[O-])c2)nc2[nH]ncc12 the results were Cycloheximide cs -4, LmPK inhibitor -1%, FBPA Giardia inh -12%, Shiga inhibitor 28 and NS1 inh 6%.
`CCCc1cc(CN(C)C(=O)CC2C(=O)NCCN2Cc2ccccc2C)[nH]n1` (stereo unspecified) gave Cycloheximide cs -4, LmPK inhibitor -7%, Shiga inhibitor 2 and NS1 inh 9%.
`Cc1nc2ccccc2c(=O)n1NC(=O)c1c(F)cccc1F` gave Cycloheximide cs 0, LmPK inhibitor -1%, FBPA Giardia inh 0%, Shiga inhibitor -4 and NS1 inh -1%.
